Consider 70 compounds from PubChem BioAssay (Tox21).

Values joined by “and” are separate entries in the source; they are usually repeats but may differ in a detail not shown here. Equal values may be shown once. Results filed as inconclusive are left out. Entries that show only a call come without a potency. Active and inactive are the calls of the source. Calls follow the shape of the dose curve; as a rule, active = well fitted cell-killing curve with a large enough effect in the repeat runs; inconclusive = weak or mixed curves, or effect the other way; inactive = flat fitted curve, though single readings scatter.

Assay [1] can be described thus: cAMP Responsive Elements (CRE) small molecule antagonists, cell-based qHTS assay: qHTS cell viability counter screen (AID 2060913). Also: nearly all actives have a fitted effect of over 40% in size. Also: potency is read from the fitted curve at half-maximal effect. In a few lines: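 HEK293T CRE-bla, 2,000 cells/well, 18 h preincubation; cpd in DMSO + NKH477 0.25 uM final, 3 h 37 C/5% CO2; LiveBLAzer 2 h RT, then CellTiter-Glo 30 min RT, luminescence.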
(qHTS replaces the single test concentration by a dilution series.)

Assay [2] is described as follows: cAMP Responsive Elements (CRE) small molecule agonists, cell-based qHTS assay: qHTS cell viability counter screen (AID 2060914).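 Also: viability read after 3 h of compound exposure; nearly all actives have a fitted effect of over 50% in size.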 In a few lines: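 CRE-bla HEK 293T cells, plated 18 h at 37 °C, were exposed to compounds for 3 h at 37 °C/5% CO2. Viability was then measured in the same wells by CellTiter-Glo luminescence after 30 min at room temperature.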

On to `CCOP(=S)(OCC)Oc1nc(Cl)c(Cl)cc1Cl`, for which the Potency entry in assay [1] is “inactive”.
Same read-out and setting: next, `O=P(OCC(Br)CBr)(OCC(Br)CBr)OCC(Br)CBr` (stereo not given): “inactive”; `COc1nn(CSP(=S)(OC)OC)c(=O)s1`: “inactive”.
Still for that read-out and setting: next, `O=[N+]([O-])c1cc(C(F)(F)F)cc([N+](=O)[O-])c1Cl`: “inactive”; `O=C(OC1CCCCC1)c1ccccc1C(=O)OC1CCCCC1`: “inactive”.
In the case of `O=C1c2ccccc2C(=O)N1SC(Cl)(Cl)Cl`, the Potency result in assay [1] was “inactive”.
On the same count and under the same terms, next, `Nc1c(Cl)c(Cl)c(Cl)c(Cl)c1Cl`: “inactive”; `CCOP(=S)(OCC)SCS(=O)(=O)C(C)(C)C`: “inactive”; `O=[N+]([O-])c1ccc(Cl)c([N+](=O)[O-])c1`: 27.7 µM (active) and 57 µM (active).
As to `COP(N)(=S)Oc1ccccc1C(=O)OC(C)C` (stereo not given), in assay [1], the Potency entry was “inactive”.
`CC1CC(CC2CCC(N)C(C)C2)CCC1N` (stereo not given): the Potency entry in assay [1] is “inactive”.
Same read-out and setting: next, `C[C@]12CC[C@@H](O)C[C@@H]1CC[C@@H]1[C@@H]2CC[C@]2(C)C(=O)CC[C@@H]12`: “inactive”; `COc1c(C(C)(C)C)cc([N+](=O)[O-])c(C)c1[N+](=O)[O-]`: “inactive”; `NC(=O)O`: “inactive”.
Regarding `Cc1ccc(N(SC(F)(Cl)Cl)S(=O)(=O)N(C)C)cc1`, the Potency result in assay [1] was “inactive”.
The same measure, in the same setting: in the case of `CN[C@@H](C)[C@H](O)c1ccccc1` it was “inactive”; in that of `O=C(NC(=O)c1c(F)cccc1F)Nc1ccc(OC(F)(F)C(F)OC(F)(F)F)c(Cl)c1` (stereo not given), “inactive”; in that of `CCC1CCC(=O)O1` (stereo not given), “inactive”.
Still for that read-out and setting: in the case of `COc1cc(OC)c(OC)cc1C=O` it was “inactive”.
On the same count and under the same terms, next, `CC1(C)C(C(=O)OC(C#N)c2cccc(Oc3ccccc3)c2)C1(C)C` (stereo not given): “inactive”; `C[C@@H]1O[C@@H](O[C@H]2C[C@@H](O)[C@]3(CO)[C@H]4[C@H](O)C[C@]5(C)[C@@H](C6=CC(=O)OC6)CC[C@]5(O)[C@@H]4CC[C@]3(O)C2)[C@H](O)[C@H](O)[C@H]1O`: 73 nM (active).
Regarding `CCCCC(CC)COC(=O)c1ccccc1C(=O)OCC(CC)CCCC` (stereo not given), in assay [1], the Potency entry was “inactive”.
Still for that read-out and setting: in the case of `O=[N+]([O-])c1ccc(O)c([N+](=O)[O-])c1` it was 54500 nM (active).
In the case of `c1ccc2nc(N3CCNCC3)ccc2c1`, the Potency result in assay [1] was “inactive”.
Same read-out and setting: next, `FC(Cl)(Cl)Cl`: “inactive”; `CN(C)N=O`: “inactive”.
Still for that read-out and setting: next, `O=C(O)c1cc(Oc2ccc(C(F)(F)F)cc2Cl)ccc1[N+](=O)[O-]`: “inactive”; `CN(C)CCN(C)C`: “inactive”.
The same measure, in the same setting: next, `CCC[N+]1(C)CCCC1`: “inactive”.
As to `C[C@@H]1CN(C2CCC(C#N)(c3ccc(F)cc3)CC2)CC[C@]1(C(=O)O)c1ccccc1` (stereo not given in full), the Potency result in assay [1] is “inactive”.
The same measure, in the same setting: in the case of `O=[N+]([O-])c1c(Cl)c(Cl)cc(Cl)c1Cl` it was “inactive”.
The same measure, in the same setting: in the case of `CC1(C)C(C=C(Cl)Cl)C1C(=O)OC(C#N)c1ccc(F)c(Oc2ccccc2)c1` (stereo not given) it was “inactive”.
On the same count and under the same terms, next, `CC(C)=CC1C(C(=O)OC(C#N)c2cccc(Oc3ccccc3)c2)C1(C)C` (stereo not given): “inactive”.
`CCC(C)(C)c1cc(-n2nc3ccccc3n2)c(O)c(C(C)(C)CC)c1`: the Potency entry in assay [1] is “inactive”.
Still for that read-out and setting: in the case of `O=C(O)CCCOc1ccc(Cl)cc1Cl` it was “inactive”; in that of `C=CC1(C)OC(=O)N(c2cc(Cl)cc(Cl)c2)C1=O` (stereo not given), “inactive”.
`CCC(=O)c1ccc(Cl)cc1`: the Potency result in assay [1] is “inactive”.
On the same count and under the same terms, in the case of `C=CCN1CC[C@]23c4c5ccc(O)c4O[C@H]2C(=O)CC[C@@]3(O)[C@H]1C5` it was “inactive”; in that of `CC(C)[C@]12CC(=O)[C@H](C)[C@H]1C2`, “inactive”; in that of `CCCCCCCCCC(=O)O[C@H]1CC[C@H]2[C@@H]3CCC4=CC(=O)CC[C@@H]4[C@H]3CC[C@]12C`, “inactive”.
Regarding `N#CCCSCCC#N`, the Potency result in assay [1] and in assay [2] was “inactive” each time.
Take `COc1ccc(C=O)cc1`: the Potency result in assay [1] and in assay [2] was “inactive” each time.
`O=C(Cl)c1ccccc1`: the Potency entry in assay [1] and in assay [2] was “inactive” in each case.
As for `Nc1ccc([N+](=O)[O-])cc1Cl`, the Potency entry in assay [1] and in assay [2] was “inactive” in each case.
For the compound `COc1cc(-c2ccc(N)c(OC)c2)ccc1N`, the Potency entry in assay [1] and in assay [2] was “inactive” in each case.
Turning to `FC(F)(F)c1ccc(Cl)cc1`, the Potency result in assay [1] and in assay [2] was “inactive” in each case.
With `C=COC(C)=O`, the Potency result in assay [1] and in assay [2] was “inactive” in each case.
On to `Cc1ccc(OP(=O)(Oc2ccc(C)cc2)Oc2ccc(C)cc2)cc1`, for which the Potency entry in assay [1] and in assay [2] was “inactive” throughout.
With `CCCCC#N`, the Potency entry in assay [1] and in assay [2] was “inactive” throughout.
On to `ClCc1cccc(Cl)c1`, for which the Potency result in assay [1] and in assay [2] was “inactive” in each case.
With `Cl/C=C/CCl`, the Potency entry in assay [1] and in assay [2] was “inactive” throughout.
With `CC(=O)O`, the Potency entry in assay [1] and in assay [2] was “inactive” throughout.
Consider `CCCN`, for which the Potency entry in assay [1] and in assay [2] was “inactive” throughout.
For `Oc1ccc(Cl)cc1Cc1ccccc1`, the Potency entry in assay [1] and in assay [2] was “inactive” throughout.
As for `CC(C)(C)NCC(O)c1cc(Cl)c(N)c(C(F)(F)F)c1` (stereo not given), the Potency entry in assay [1] and in assay [2] was “inactive” in each case.
In the case of `O=[N+]([O-])c1ccccc1O`, the Potency entry in assay [1] and in assay [2] was “inactive” in each case.
Regarding `O=C(Cc1ccccc1)c1ccccc1`, the Potency result in assay [1] and in assay [2] was “inactive” throughout.
Turning to `CCCCN(CC)C(=O)SCCC`, the Potency entry in assay [1] and in assay [2] was “inactive” throughout.
On to `CNC`, for which the Potency entry in assay [1] and in assay [2] was “inactive” throughout.
As to `[O-][Cl+3]([O-])([O-])O`, the Potency entry in assay [1] and in assay [2] was “inactive” throughout.
With `CCCN(CC1CC1)c1c([N+](=O)[O-])cc(C(F)(F)F)cc1[N+](=O)[O-]`, the Potency result in assay [1] and in assay [2] was “inactive” throughout.
`CC(NC(C)(C)C)C(=O)c1cccc(Cl)c1` (stereo not given): the Potency entry in assay [1] and in assay [2] was “inactive” throughout.
As for `C[C@H]1C(=O)O[C@@H]2CCN3CC=C(COC(=O)[C@](C)(O)[C@]1(C)O)[C@H]23`, the Potency result in assay [1] and in assay [2] was “inactive” throughout.
As for `CCOP(=S)(OCC)Oc1ccc([N+](=O)[O-])cc1`, the Potency result in assay [1] and in assay [2] was “inactive” in each case.
Take `CCC(C)Nc1c([N+](=O)[O-])cc(C(C)(C)C)cc1[N+](=O)[O-]` (stereo not given): the Potency entry in assay [1] and in assay [2] was “inactive” in each case.
In the case of `OCC1CO1` (stereo not given), the Potency entry in assay [1] and in assay [2] was “inactive” throughout.
Take `O=C(Cl)c1ccccc1F`: the Potency entry in assay [1] and in assay [2] was “inactive” throughout.
For the compound `CN1CCc2cc3c(cc2C1O)OCO3` (stereo not given), the Potency entry in assay [1] and in assay [2] was “inactive” throughout.
For `CCN(CC)C(=O)N[C@@H]1C=C2c3cccc4[nH]cc(c34)C[C@@H]2N(C)C1`, the Potency entry in assay [1] and in assay [2] was “inactive” each time.
Take `Nc1ccc(-c2ccc(N)cc2)cc1`: the Potency result in assay [1] and in assay [2] was “inactive” throughout.
